Rows were chosen to be rich in hits. Some 14% of all compounds tested hit in one or more screens of this group.
NS1 inh: qHTS Assay for Inhibitors of Influenza NS1 Protein Function | AID 2326, 2010 | Potency, µM (doses to about 46.1 µM), for inactives: top-dose activity, positive = more growth | 270,000 compounds, 0.4% hits; calls by dose curve; note: potency is the fitted concentration of half-maximal effect; actives are rising curves; nearly all actives have a fitted effect of over 50% in size
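In this qHTS, NS1 from influenza A is expressed in budding yeast, where it slows growth. Cells are switched from glucose to 2% galactose medium (pH 6.0, -URA), treated with compound, and growth recovery is read at OD600.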
CHX counter: Cycloheximide Counterscreen for Small Molecule Inhibitors of Shiga Toxin. cell reporter, cycloheximide protein synthesis inhibition counterscreen. AID 2314, 2010. max response, %. 300,000 compounds, 12% hits; in the data active = max response mostly above about 13%, no sharp cut-off; inactive = mostly below about 14%; note: read at 38.3 µM for the half of the compounds with a filed dose; 0% is about no effect
Giardia FBPA inh: qHTS Assay for Inhibitors of Fructose-1,6-bisphosphate Aldolase from Giardia Lamblia | Potency, µM (doses to about 59.6 µM), for inactives: top-dose activity, negative = inhibition, hits mostly inhibitors | 290,000 compounds, 0.71% hits | A8B2U2 | purified Giardia FBPA | AID 2451, 2010; note: potency is the fitted concentration of half-maximal effect; % is set by controls: 0 for no effect and ±100 for the full control effect; nearly all actives have a fitted effect of over 55% in size
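40 nM FBPA preincubated 10 min at RT with compound (up to 57.5 uM final), then substrate plus GAPDH/TPI/NAD/arsenate coupling and diaphorase/resazurin added. Fluorescence read after 20 min at RT, 525/598 nm.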
LmPK inhibitor: qHTS Assay for Inhibitors of Leishmania Mexicana Pyruvate Kinase (LmPK). purified LmPK, Kinase-Glo ATP luminescence, 1 h. Potency, µM (highest dose often 57.5 µM), for inactives: at the highest dose activity change, negative = inhibition, most hits filed as inhibitors. 290,000 compounds, 0.37% hits. AID 1721, 2009; note: potency is the fitted concentration of half-maximal effect; % is set by controls: 0 for no effect and ±100 for the full control effect
Target sequence (Q27686 whole entry, looked up): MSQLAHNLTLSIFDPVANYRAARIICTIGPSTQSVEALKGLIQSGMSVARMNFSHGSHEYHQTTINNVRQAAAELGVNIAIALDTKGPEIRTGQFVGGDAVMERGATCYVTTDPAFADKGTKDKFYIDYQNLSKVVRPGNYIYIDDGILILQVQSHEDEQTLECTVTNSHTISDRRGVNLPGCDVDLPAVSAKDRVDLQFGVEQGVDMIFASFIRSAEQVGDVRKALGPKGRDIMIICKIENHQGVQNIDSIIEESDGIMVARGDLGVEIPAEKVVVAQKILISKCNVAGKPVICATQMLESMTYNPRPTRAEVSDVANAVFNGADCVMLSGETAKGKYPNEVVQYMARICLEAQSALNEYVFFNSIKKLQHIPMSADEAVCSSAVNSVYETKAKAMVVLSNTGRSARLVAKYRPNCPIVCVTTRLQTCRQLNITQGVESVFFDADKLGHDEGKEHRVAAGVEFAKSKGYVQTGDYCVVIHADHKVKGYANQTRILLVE
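In 50 mM imidazole pH 7.2 with 7 mM MgCl2, LmPK (0.1 nM) turned over PEP (0.5 mM) and ADP (0.1 mM) for 1 h at room temperature. Luciferase read-out of ATP.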
Shiga inhibitor: A qHTS for Small Molecule Inhibitors of Shiga Toxin. inhibition, % at 38.7 µM. Vero cells, Shiga toxin protein synthesis inhibition reporter. 290,000 compounds, 9.2% hits; in the data active = inhibition mostly above about 28%, no sharp cut-off; inactive = mostly below about 43%; note: 0% is about no effect
* = called active by the depositor; [ ] = another dose, or the depositor's remark. Unless noted, calls come from the whole dose curve; as a rule, active = well fitted curve in the direction sought with a large enough effect; inconclusive = small, poorly fitted or top-dose-only effect, or another doubt; inactive = no such curve, though single readings can be large; an effect the other way counts as inactive or inconclusive.

For O=c1c2ccccc2oc2ccc(NCCCn3ccnc3)cc12 the results were NS1 inh 8%, CHX counter 33*, Giardia FBPA inh 4%, LmPK inhibitor 0% and Shiga inhibitor 54*.
COc1cccc(C(C(=O)NC(C)(C)C)N(CCc2ccccc2)C(=O)CCC(=O)Nc2cc(C)on2)c1OC (stereo not drawn) was read as NS1 inh 2%, CHX counter 1, Giardia FBPA inh -3%, LmPK inhibitor 4% and Shiga inhibitor -10.
CC(C)C(=O)Nc1ccc(NC(=O)c2ccco2)cn1 was read as NS1 inh 1%, CHX counter 23*, Giardia FBPA inh -9%, LmPK inhibitor -1% and Shiga inhibitor 14.
Cc1ccc(NC(=O)CCNS(=O)(=O)c2ccc3c(c2)CCC(=O)N3)c(Br)c1 was read as NS1 inh 3%, CHX counter -4, Giardia FBPA inh 12%, LmPK inhibitor 0% and Shiga inhibitor -10.
`Cc1nc(NCCO)c2nc(-c3ccccc3)n(CCN(C)C)c2n1` gave Giardia FBPA inh 1%.
`Nc1ccccc1-c1ccccc1N` gave NS1 inh 12%, CHX counter 9, Giardia FBPA inh -9%, LmPK inhibitor -2% and Shiga inhibitor 4.
`O=C(Cc1ccc(S(=O)(=O)N2CCOCC2)s1)N1CCN(c2cccc(C(F)(F)F)c2)CC1` gave NS1 inh 8%, CHX counter -1, LmPK inhibitor 4% and Shiga inhibitor -6.
Screening CCOC(=O)c1c[nH]c2c3c(ccc2c1=O)CCCC3 returned NS1 inh 4%, CHX counter 22*, Giardia FBPA inh -6%[12.9 µM], LmPK inhibitor 3% and Shiga inhibitor 45.
For CC(C)Cc1nnc(NC(=O)Nc2ccccc2)s1 the results were NS1 inh -7%, CHX counter 46*, Giardia FBPA inh -1%, LmPK inhibitor -2% and Shiga inhibitor 57*.
CCC(=Nc1ccccc1O)C1=C(O)CC(c2ccccc2)CC1=O (stereo not drawn) was read as NS1 inh -84%, CHX counter 11*, Giardia FBPA inh -23%, LmPK inhibitor -2% and Shiga inhibitor 34.
Screening Cc1csc(NC(=O)c2ccc(Br)s2)n1 returned NS1 inh -29%, CHX counter 43*, Giardia FBPA inh -14%, LmPK inhibitor -12% and Shiga inhibitor 137*.
S=c1[nH]c2ccccc2s1 was read as CHX counter 15, Giardia FBPA inh -1% and Shiga inhibitor -4.
C/C(N)=C(/C#N)C(=O)COC(=O)c1ccccc1C(=O)c1ccc(C)cc1 was read as CHX counter 3, Giardia FBPA inh -19%, LmPK inhibitor 5% and Shiga inhibitor 15.
For CC(C)C[C@H](NC(=O)[C@H](Cc1ccccc1)NC(=O)[C@H](Cc1ccccc1)NC(=O)[C@@H](N)CO)C(=O)N[C@@H](CCCN=C(N)N)C(=O)N[C@@H](CC(N)=O)C(=O)O the results were CHX counter -8, Giardia FBPA inh -1% and Shiga inhibitor -5.
CC(=O)c1ccc(NC(=O)Nc2cccc(Cl)c2)cc1 was read as NS1 inh -112%, CHX counter 37*, Giardia FBPA inh -4%, LmPK inhibitor -2% and Shiga inhibitor 61*.
CC(C)(C)OC(=O)NNC(=O)c1ccc(Cl)cc1 was read as NS1 inh 9%, CHX counter 13*, Giardia FBPA inh 1%, LmPK inhibitor 4% and Shiga inhibitor 26.
`CCOc1ccc(S(=O)(=O)N2CCCC(C(=O)NC3CCCC3)C2)cc1` (stereo not drawn) gave NS1 inh 3%, CHX counter -2, Giardia FBPA inh 0%, LmPK inhibitor -4% and Shiga inhibitor -6.
Cn1cccc1-c1cc(C(=O)N/N=C/c2cccc(O)c2)[nH]n1 was read as CHX counter 30*, Giardia FBPA inh -16%, LmPK inhibitor 4% and Shiga inhibitor 56*.
S=C1NC2(CCCCCC2)N=C1c1ccccc1 was read as CHX counter 4, Giardia FBPA inh 6%, LmPK inhibitor -3% and Shiga inhibitor -10.
Screening COc1ccc(-c2ccc(SCC(=O)Nc3cc(C)on3)nn2)cc1OC returned NS1 inh -37%, CHX counter 22*, Giardia FBPA inh 0%, LmPK inhibitor 0% and Shiga inhibitor 100*.
Screening C/[N+]([O-])=C\CC(=O)c1ccc(-c2ccccc2)cc1 returned CHX counter 24*, Giardia FBPA inh -2%, LmPK inhibitor 7% and Shiga inhibitor 20.
Screening COc1ccc(-c2noc(CCN3C(=O)c4ccccc4C3=O)n2)cc1OC returned NS1 inh -26%, CHX counter -2, Giardia FBPA inh -1%, LmPK inhibitor 7% and Shiga inhibitor -3.
For O=C(N/N=C/c1ccccc1F)NC1CCCCC1 the results were NS1 inh -2%, CHX counter 18*, Giardia FBPA inh 2%, LmPK inhibitor 0% and Shiga inhibitor 33*.
O=C(N/N=C/c1ccccc1[N+](=O)[O-])C(=O)N1CCCC1 was read as NS1 inh 4%, CHX counter 20*, Giardia FBPA inh -1%, LmPK inhibitor -11% and Shiga inhibitor 52*.
Screening C/C(CC(=O)Nc1ccc(OCc2ccccc2)cc1)=N\NC(=O)C(=O)Nc1cccc(C)c1 returned NS1 inh 15%, CHX counter 28*, Giardia FBPA inh -7%, LmPK inhibitor -2% and Shiga inhibitor -2.
For CC(=O)c1cccc(NC(=O)N2CCC(NC(=O)C3CCCCC3)CC2)c1 the results were NS1 inh 22%, CHX counter -2, Giardia FBPA inh 4%, LmPK inhibitor 4% and Shiga inhibitor 23.
For CCOc1cccc(C(=O)NC(=S)Nc2cccnc2)c1 the results were NS1 inh 26%, CHX counter 38*, Giardia FBPA inh inconclusive, LmPK inhibitor -7% and Shiga inhibitor 80*.
CCOC(=O)CC(NS(=O)(=O)c1ccc2[nH]cc(C(=O)O)c(=O)c2c1)c1ccc(OCC)c(OC)c1 (stereo not drawn) was read as NS1 inh -10%, CHX counter -2, Giardia FBPA inh 5%, LmPK inhibitor 9% and Shiga inhibitor -2.
Nc1ccccc1SC/C=C/CSc1ccccc1N was read as NS1 inh -31%, CHX counter 37*, Giardia FBPA inh 5%, LmPK inhibitor -4% and Shiga inhibitor 68*.
Screening NC(=O)C1CCN(CC(O)COCc2ccccc2Cl)CC1 (stereo not drawn) returned NS1 inh -9%, CHX counter -8, Giardia FBPA inh 5%, LmPK inhibitor -2% and Shiga inhibitor -9.
Screening CCN(CC)CCN(Cc1cc2ccc(C)cc2[nH]c1=O)C(=O)NC1CCCCC1 returned NS1 inh -3%, CHX counter -3, Giardia FBPA inh 3%, LmPK inhibitor 4% and Shiga inhibitor 29.
For COc1cccc(C(=O)N/N=C(\C)c2ccc(NC(=O)Cc3ccccc3)cc2)c1OC the results were NS1 inh 4%, CHX counter 18*, Giardia FBPA inh 6%, LmPK inhibitor 12% and Shiga inhibitor 27.

Assay outcomes: PubChem, National Center for Advancing Translational Sciences (NCATS)
